Data published in PubChem BioAssay AID623995 (National Center for Advancing Translational Sciences (NCATS), 2012).
The list shows a part of the results. A call without a number means that no potency is given here. Results filed as inconclusive are left out. Active and inactive are the calls of the source. Calls follow the shape of the dose curve; as a rule, active = well fitted inhibition curve with a large enough effect; inconclusive = small, poorly fitted or top-dose-only effect; inactive = no such curve, though single readings can be large or run the other way.

target: Isocitrate dehydrogenase [NADP] cytoplasmic (Homo sapiens) (UniProt O75874); assay: qHTS for Inhibitors of mutant isocitrate dehydrogenase 1 (IDH1): Cherrypicks in WT IDH1; conditions: WT IDH1 enzyme, NADPH diaphorase/resazurin fluorescence; series mostly up to 115 µM; also: nearly all actives have a fitted effect of over 55% in size
Source text: Unbiased genomic sequencing for 22 glioma genomes found recurrent mutation of isocitrate dehydrogenase 1 (IDH1) on chromosome 2q33-a gene encoding the cytosolic isoform of IIDH1associated with the tricarboxylic acid cycle (TCA) that catalyzes the oxidative decarboxylation of isocitrate, yielding alpha-ketoglutarate and CO2 via NADP+ to NADPH conversion. Subsequent studies confirmed the recurrent IDH mutations in up to 70% of secondary gliomas and in 10% of AML cases. […] This in effect defines IDH1 as an oncogene, and provides an extraordinary opportunity to discover chemical probes against mutant IDH1 that may translate into much needed new therapies for glioma and AML patients. QHTS-compatible fluorescent, enzymatic assay was developed to identify inhibitors of the IDH1 mutant (AID 602179). To identify selectivity of the identified inhibitors, a secondary enzymatic assay against the WT IDH1 was also developed. Inhibition of the WT IDH1 leads to a decrease in the amount of NADPH relative to a DMSO control and a concomitant decrease in the fluorescence of the diaphorase/resazurin enzyme product resorufin at 590 nm. Compounds were screened as a concentration-titration series that ranged from 115 uM to 0.20 uM. NIH Molecular Libraries Probe Production Network [MLPCN] NIH Chemical Genomics Center [NCGC] MLSCN Grant: R03 DA032129 PI Name: Dr. Lenny Dang
Enzyme buffer was dispensed into black, solid 1536-well plates at 3 microL/well in 20 mM Tris buffer, pH 7.5, containing final concentrations of 10 mM MgCl2, 20 mM NaCl, 0.05% BSA, 2 mM b-ME and 0.65 nM WT IDH1. Then, 23 nL of compounds or DMSO were delivered to each well using a pin tool. The substrate and detection buffer (1 uL; 20 mM Tris buffer, pH 7.5, containing final concentrations of 10 mM MgCl2, 20 mM NaCl, 0.05% BSA, 0.06 mM NADP+, 0.53 uM diaphorase, 0.012 mM resazurin and 0.08 mM isocitrate) was added to start the enzymatic reaction. The fluorescence intensity was monitored in kinetic mode on a ViewLux plate reader at 598 nm for 10 minutes (Ex 525, EM 598, bodipy mirror, 0.5 sec exposure). The % Activity was determined from the corrected fluorescence values. As no specific WT IDH1 inhibitors have been identified in the literature, 1x (0.65 nM) and 0x WT IDH1 enzyme controls (untreated) were included to normalize % Activity of identified inhibitors; 0x enzyme values corresponded to 100% Activity (full inhibition), while 1x WT IDH1 enzyme values were used to normalize 0% Activity (no inhibition). Concentration-response curves were fitted to the signals arising from the resulting fluorescence. The concentration-response curves were then classified based on curve quality (r2), response magnitude and degree of measured activity, and compounds were subsequently categorized based on their curve class. […] Keywords: Isocitrate dehydrogenase, IDH1, IDH1 R132H, 2-HG, 2-hydroxyglutarate, AML, glioma, MLSMR, MLPCN, NIH Roadmap, qHTS, NCGC
Potency is read from the fitted curve at half-maximal effect.

Chain of Isocitrate dehydrogenase [NADP] cytoplasmic (Homo sapiens) (O75874 whole entry, looked up, canonical isoform): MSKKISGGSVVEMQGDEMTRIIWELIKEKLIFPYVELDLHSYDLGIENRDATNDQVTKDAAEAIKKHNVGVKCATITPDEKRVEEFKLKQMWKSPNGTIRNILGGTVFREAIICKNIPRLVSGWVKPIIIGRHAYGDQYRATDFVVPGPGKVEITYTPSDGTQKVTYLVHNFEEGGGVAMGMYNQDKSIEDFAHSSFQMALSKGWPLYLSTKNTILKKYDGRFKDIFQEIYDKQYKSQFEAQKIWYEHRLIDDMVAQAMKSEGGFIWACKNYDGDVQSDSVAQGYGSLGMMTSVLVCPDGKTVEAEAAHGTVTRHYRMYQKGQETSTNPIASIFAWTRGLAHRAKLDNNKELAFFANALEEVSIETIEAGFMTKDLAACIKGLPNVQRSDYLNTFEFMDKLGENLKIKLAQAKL

SMILES	Potency
O=C1c2cccc3cccc(c23)C(=O)N1CCCCCc1n[nH]c(=S)o1	inactive
Cc1ccc2nc(N3C(=O)C(O)=C(C(=O)c4ccco4)C3c3cccc(O)c3)sc2c1 (centres undefined)	inactive
CC(C)N(C(=O)CSc1nc(COc2ccccc2)nc2ccccc12)C(C)C	inactive
CCC(C)(C)NC(=O)C(c1cccn1C)N(Cc1ccc(C)cc1)C(=O)Cn1nnc2ccccc21 (centres undefined)	inactive
CCCCC(=O)NC(c1ccc(OC)c(OC)c1)c1ccc2cccnc2c1O (centres undefined)	inactive
COc1ccc(C(CCN(Cc2ccc(OC)c(OC)c2)C(=O)CCl)c2ccccc2)cc1 (centres undefined)	inactive
Cc1ccc(Nc2nc(CSc3nnc(-c4ccncc4)n3-c3ccccc3C)cs2)cc1	inactive
COc1ccc(C(C(=O)NC2CCCCC2)N(C(=O)c2snc(C(N)=O)c2N)c2ccccc2OC)cc1 (centres undefined)	inactive
Cn1c(COc2ccc(Cl)cc2)nc2ccccc2c1=O	inactive
COc1ccc(/C=C2/SC(=O)N(CCCCCC(=O)Nc3ccccc3C(=O)O)C2=S)cc1	79.4 µM (active)
COc1cc(/C=C2/SC(=S)N(Cc3ccccc3)C2=O)cc(OC)c1O	inactive
CCSc1nc2sc3c(c2c(=O)n1-c1ccc(C)cc1)CCN(C)C3	inactive
COC(=O)c1cccc(N(C(=O)c2ccco2)C(C(=O)NC2CCCC2)c2ccco2)c1 (centres undefined)	inactive
CCOC(=O)c1ccc(N2C(=O)c3n[nH]c(-c4ccco4)c3C2c2ccc(O)cc2)cc1 (centres undefined)	inactive
C(=N/Nc1cc(N2CCOCC2)nc(N2CCOCC2)n1)/c1ccccc1	inactive
N#CC1=C(N)C(C#N)(C#N)[C@H](c2ccsc2)[C@H]2COCC=C12	inactive
COc1cc2c(-c3ccc4c(c3)OCO4)c(-c3ccsc3)oc(=O)c2cc1OC	inactive
COc1cc(/C=C2/C(=O)ON=C2C)ccc1OCc1ccccc1F	inactive
Cc1nc(C)c(C(=O)N(c2ccc(C)c(C)c2)C(C(=O)NCc2ccco2)c2ccccc2)s1 (centres undefined)	inactive
Cc1cccc(N(C(=O)Cc2cccs2)C(C(=O)NC2CCCC2)c2ccsc2)c1 (centres undefined)	inactive
CCOC(=O)c1oc2c(CN3CCN(CCO)CC3)c(O)c(CC)cc2c(=O)c1-c1nc2ccccc2s1	inactive
CCCc1nc2c(c(=O)c3ccccc3n2C)c(=O)n1C1CCCCCC1	inactive
CCCNc1ncnc2c1c(-c1ccccc1)cn2-c1ccc(OCC)cc1	inactive
COc1ccc(/C=N/Nc2cc(N3CCOCC3)nc(C)n2)c(OC)c1	inactive
Cc1nc(-c2ccc(Cl)cc2)sc1C(=O)CBr	inactive
CCCc1[nH]nc2c1C(c1ccc(OC)c(Cn3nc(C)c(Br)c3C)c1)C(C#N)=C(N)O2 (centres undefined)	inactive
CC(C)Nc1nc(N(c2ccccc2)c2ccccc2)nc(-n2ccnc2)n1	inactive
CCCOc1ccc(C2c3c(-c4ccccc4O)n[nH]c3C(=O)N2Cc2cccnc2)cc1 (centres undefined)	inactive
CC(C)(C)c1ccc(S(=O)(=O)Nc2ccc(O)c(Sc3nc4ccccc4s3)c2)cc1	inactive
